Screen size: about 53,000 sequences; about 3,700 (7%) were called active.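 The calls were made as follows: active = gene knockdowns whose robust z-score for IL-1 alpha signal is at least 2 or at most -2, so actives lie on both sides; inactive = the rest.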 The full list was thinned out, with actives kept by preference.
Test: Components of the Cytosolic LPS Sensing Pathway: Gene Identification via Genome-wide siRNA Screen;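 also: robust z of the log signal after scaling to non-targeting control siRNA wells of the plate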
Conditions: RAW264.7 macrophages, IL-1a HTRF, actives lie on both sides, screened at 100 nM (by protocol), cells primed 5 h with Pam3CSK4 first
Summary of the method: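 Supernatant IL-1a by HTRF from RAW264.7 cells primed with Pam3CSK4 (5 hours) and transfected with LipidA (24 hour) after 48h siRNA knockdown at 100 nM; cell viability checked with CellTiter-Glo.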

| Sequence | z-score |
| --- | --- |
| GGGCGACUUAUUUUUUGUUTT against Zfp111 | 0.333 (inactive) |
| GGUAACUUCAUGUGCAGCATT against Ldlrad3 | -1.71 (inactive) |
| GCUCGGUUAAGAGCCCAUGTT against Pabpn1l | -2.11 (active) |
| GCUCAUACCUAUCUCAAGGTT against Tnfsf9 | 0.365 (inactive) |
| GGCCAUUUACAAGAUGGUUTT against Hpca | -0.619 (inactive) |
| GGACUACAGUCAUUAUUCATT against Sycp2 | 3.25 (active) |
| GCUAUGUGGACGUGACCUATT against Chrnb4 | -0.739 (inactive) |
| GCCCUAUUCCCAACUAUUCTT against Nefl | -0.481 (inactive) |
| GGUUUAGCUGCUGACUUAATT against Strn3 | 1.03 (inactive) |
| GCUUUGAGACCUAAUGAUGTT against 1810024B03Rik | -0.469 (inactive) |
| GCUUAAUGCCUUGAAACGATT against Tsg101 | 1.9 (inactive) |
| GGAUACAUUGAGAAAGACUTT against Tor1aip2 | 2.43 (active) |
| GGACUUUCGUGAGAGAUUUTT against Fpr2 | 1.16 (inactive) |
| GGACAGUGUAGUCAAAAAATT against Cx3cr1 | 0.149 (inactive) |
| GCUUUAAAUAGAGACUAUCTT against Sox30 | 1.15 (inactive) |
| CGUGUAUCGUUGUCUGAAUTT against Donson | 2.75 (active) |
| GCAGUGUUGUCAAAACUUGTT against Mtfmt | 1.54 (inactive) |
| GGCCAAAAGGUUGAGCAGUTT against Nsun2 | 0.311 (inactive) |
| GCCAGUACUCUGCUUGUGATT against Naif1 | -1.64 (inactive) |
| CCUAAGUACUGUAAGAAUATT against Mycn | 0.506 (inactive) |
| CCGUUGGAGGUAAUUAGGATT against Dot1l | 0.463 (inactive) |
| GCGGAACUUUCAUUGCUGGTT against Rabggta | 1.85 (inactive) |
| GCUUCAACAGUAAUAAUCGTT against Adamtsl1 | 2.75 (active) |
| GGUGAUCCUCAUAUUGGCCTT against Npy2r | -0.521 (inactive) |
| GGCUCUCAUCCAUCUCCUUTT against Olfr715 | -1.79 (inactive) |
| GGGUCUCCAAUCCCUCAGUTT against Kir3dl2 | 0.489 (inactive) |
| GGAGAUGAAGUGGACAGACTT against Anapc13 | 1.02 (inactive) |
| GCUGAAAAUAUACCAUUCATT against Colec10 | -0.798 (inactive) |
| GGAGUUCUGUCCAUUUUGATT against Olfr1198 | 0.45 (inactive) |
